In PubChem BioAssay (NCI) one finds growth inhibition data, which are given here for 19 compounds.

Assay [1] is described as follows: NCI Yeast Anticancer Drug Screen. Data for the rad50 strain (AID 155).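 Further: 0% = growth of vehicle-only cultures of the same strain.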 To be noted: S. cerevisiae rad50 strain growth inhibition; at 50.0 µM; hits give high values. An outline of the steps:
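Compounds were tested on a yeast strain with an engineered DNA damage repair alteration; the reported value is growth inhibition normalised to vehicle treatment.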

A short description of assay [2]: NCI Yeast Anticancer Drug Screen. Data for the mec2-1 strain (AID 157). The settings on record: S. cerevisiae mec2-1 strain, at 50.0 µM, hits give high values. The method, boiled down: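 Growth inhibition is read against vehicle-treated controls after compound exposure of the mec2-1 yeast strain, which is defective in DNA damage repair or cell cycle control.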
Assay [3] can be described thus: NCI Yeast Anticancer Drug Screen. Data for the sgs1 mgt1 strain (AID 161).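 Further: 0% = growth of cultures given vehicle only.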 The settings on record: S. cerevisiae sgs1 mgt1 strain, at 50.0 µM, hits give high values. The method, boiled down:
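Percent growth inhibition was derived by comparing compound-exposed mutant yeast with vehicle-exposed cultures. The strain carries alterations in DNA damage repair.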

Assay [4] can be described thus: NCI Yeast Anticancer Drug Screen. Data for the cln2 rad14 strain (AID 165).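 Further: 0% = growth equal to vehicle treated cultures.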 The settings on record: S. cerevisiae cln2 rad14 strain, at 50.0 µM, hits give high values. The method, boiled down: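 Growth inhibition, relative to vehicle-treated controls, is the read-out. The test organism is a yeast strain with defined genetic alterations, cln2 rad14.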
Assay [5] in a line: NCI Yeast Anticancer Drug Screen. Data for the bub3 strain (AID 167). To be noted: S. cerevisiae bub3 mutant strain, at 50.0 µM, hits give high values. The method, boiled down: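 Growth of a checkpoint-deficient yeast mutant is measured after compound exposure. Values represent inhibition relative to vehicle.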
Assay [6] is described as follows: NCI Yeast Anticancer Drug Screen. Data for the mlh1 rad18 strain (AID 175). To be noted: S. cerevisiae mlh1 rad18 strain growth inhibition; at 50.0 µM; hits give high values. An outline of the steps:
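Cells of a genetically altered yeast strain, deficient in DNA damage repair, were treated with compound. Their growth was then compared with that of vehicle-treated cultures to give inhibition.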

Several values for one entry are separate records, joined by “and”; a condition that tells them apart may be missing. Equal entries are not always repeated. The panel holds about 79,000 compounds, 15% with a hit somewhere; the sample as a whole holds those more often. Unmarked numbers belong to inactive results. Activity calls are given as the source filed them. No stated cut-off is given here; in the data, active means growth inhibition above about 70%; inactive means the rest.

Regarding `O=C(O)CCC(=O)O.[Ni]`, the growth inhibition in assay [1] was -29.1%; in assay [2], -17.1%; in assay [3], -27%; in assay [4], -36.5%; in assay [5], -31.2%; in assay [6] it was -18.3%.

On to `CCOC(=O)C1=C(OC(OCC)C(CC)[Se]c2ccccc2)CCC1` (centres undefined), for which the growth inhibition in assay [1] was 50.4%; in assay [2], 10.6%; in assay [3] it was 40%; in assay [4] it was 22.4%; in assay [5], 22.7%; in assay [6], 39.9%.

For `COC(=O)C(C)NP(=O)(N1CC1)N1CC1` (centres undefined), the growth inhibition in assay [1] is 1.5%; in assay [2], -2.25%; in assay [3] it was -5.05%; in assay [4], -10.2%; in assay [5], -7.85%; in assay [6] it was -14.3%.

As to `CCC1=CC2CN3CCc4c([nH]c5ccccc45)C(C(=O)OC)(C2)C13` (centres undefined), the growth inhibition was 30.2% and -9.75% in assay [1]; -26.9% and -17.9% in assay [2]; -12.8% and -33.1% in assay [3]; -19.3% and -6.65% in assay [4]; -2.3% and -38.2% in assay [5]; -17.6% and -19.2% in assay [6].

Consider `CC12CCC3C(=CC=C4CC(O)CCC43C)C1CCC2=O` (centres undefined), for which the growth inhibition in assay [1] is 1.9% and 14.2%; in assay [2] it was 17.2% and 0.65%; in assay [3], 18.6% and 10.6%; in assay [4], 0.95% and -45.7%; in assay [5] it was 22.9% and -11.6%; in assay [6], 23.1% and 16.1%.

`Cc1cc(C)cc(C(O)(C(=O)O)c2ccccc2)c1` (centres undefined): the growth inhibition in assay [1] is -0.75%; in assay [2], -5.35%; in assay [3], -5.45%; in assay [4] it was 5.55%; in assay [5], -5.9%; in assay [6], -4.9%.

For `O=c1c2cc(Br)cc(Br)c2[nH]c(=S)n1-c1ccccc1`, the growth inhibition in assay [1] was -2.45%; in assay [2], 31.4%; in assay [3], 21.5%; in assay [4], 21.4%; in assay [5], 27.6%; in assay [6], 19.8%.

As to `CC1C2CCC3C(O)C2(CC(O)C2(O)C1CC(O)C2(C)C)CC3(C)O` (centres undefined), the growth inhibition in assay [1] is 11.6%; in assay [2], -24.8%; in assay [3], 6.85%; in assay [4] it was 13.3%; in assay [5] it was -5.15%; in assay [6], -4.35%.

As for `CC12CC3OC(=O)C1COC14OC5(C2C1=O)C(O)(CCC1C4CC(O)C2(O)CC=CC(=O)C12C)C(=O)OC35C` (centres undefined), the growth inhibition is 5.85% in assay [1]; 7.95% in assay [2]; 8.3% in assay [3]; 11.2% in assay [4]; -1.3% in assay [5]; -40.8% in assay [6].

`CC(C)(C)C1(C)CN(N=O)C(=O)O1` (centres undefined): the growth inhibition in assay [1] was -5.05%; in assay [2], -9.7%; in assay [3], -9.5%; in assay [4] it was -26.1%; in assay [5], 5.85%; in assay [6], -15.5%.

Regarding `CCCCOC(=O)C(O)CF` (centres undefined), the growth inhibition in assay [1] was -25.2%; in assay [2], -10.1%; in assay [3], -0.25%; in assay [4], 1.6%; in assay [5] it was 1.05%; in assay [6], -29.6%.

In the case of `OCCBr`, the growth inhibition in assay [1] was -2.95%; in assay [2], -7.7%; in assay [3], -4.65%; in assay [4], -1.05%; in assay [5], -0.7%; in assay [6], -17.9%.

On to `CC(=O)O`, for which the growth inhibition is 2.15% in assay [1]; -13% in assay [2]; 7.5% in assay [3]; 4.05% in assay [4]; 1.45% in assay [5]; 0.55% in assay [6].

Regarding `CCOP(=O)(OCC)C(=C(Cl)Cl)C(Cl)Cl`, the growth inhibition in assay [1] is 82.6% (active); in assay [2] it was 85.2% (active); in assay [3] it was 8.75%; in assay [4], 37.6%; in assay [5], -17.1%; in assay [6], 49.8%.

Consider `CCCC1NCCOC1(O)c1ccccc1` (centres undefined), for which the growth inhibition in assay [1] was -11.2%; in assay [2], -8.35%; in assay [3], -1%; in assay [4], -16.4%; in assay [5] it was 3.35%; in assay [6] it was -33.8%.

For the compound `O=C1NC(=O)C(=O)C(=O)N1`, the growth inhibition in assay [1] is -16.2%; in assay [2], 8.15%; in assay [3], -1.75%; in assay [4], -32.2%; in assay [5], 1%; in assay [6] it was 0.5%.

With `Cc1cc(-c2ccccc2)cc(C)[n+]1CC[n+]1c(C)cc(-c2ccccc2)cc1C`, the growth inhibition in assay [1] is -14.9%; in assay [2] it was -10.7%; in assay [3], -5.85%; in assay [4], -47.7%; in assay [5], 3.4%; in assay [6], -19.4%.

Consider `CCCO[As](=O)(OCCC)OCCC`, for which the growth inhibition in assay [1] was 5.55%; in assay [2] it was 6.95%; in assay [3] it was 5.8%; in assay [4] it was 11.8%; in assay [5], 24.1%; in assay [6], -9.1%.

Take `CCn1nnnc1N`: the growth inhibition in assay [1] is 3.35%; in assay [2], 15.9%; in assay [3], 11.1%; in assay [4] it was 16.4%; in assay [5] it was 17.8%; in assay [6], 14%.
